Laboratory results: PubChem BioAssay AID652217 (Sanford-Burnham Center for Chemical Genomics, 2013)
Screen size: about 1,800 compounds; about 240 (13%) were called active. Rule as the data show it: active = inhibition above about 40%; inactive = the rest. These entries were drawn from the full list.

Molecular target: NEDD8-conjugating enzyme Ubc12 (Homo sapiens) + NEDD8-activating enzyme E1 regulatory subunit (Homo sapiens) (UniProt P61081+Q13564)
Test: blockade of NEDD8 conjugation to cullin – biochemical, TR-FRET, single concentration, confirmation (AID 652217);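 also: neddylation substrate is the cullin 1 ring ligase complex with SKP2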
Settings: TR-FRET cullin neddylation biochemical assay; at 25 µM; stronger effect = higher value

Chain of NEDD8-conjugating enzyme Ubc12 (Homo sapiens) + NEDD8-activating enzyme E1 regulatory subunit (Homo sapiens) (P61081 whole entry, looked up): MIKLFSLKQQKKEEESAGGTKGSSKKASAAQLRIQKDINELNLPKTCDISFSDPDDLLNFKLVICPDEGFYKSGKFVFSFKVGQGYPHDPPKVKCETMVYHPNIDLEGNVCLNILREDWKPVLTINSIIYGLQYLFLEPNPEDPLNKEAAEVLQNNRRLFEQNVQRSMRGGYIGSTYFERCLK
Chain of NEDD8-conjugating enzyme Ubc12 (Homo sapiens) + NEDD8-activating enzyme E1 regulatory subunit (Homo sapiens) (Q13564 whole entry, looked up): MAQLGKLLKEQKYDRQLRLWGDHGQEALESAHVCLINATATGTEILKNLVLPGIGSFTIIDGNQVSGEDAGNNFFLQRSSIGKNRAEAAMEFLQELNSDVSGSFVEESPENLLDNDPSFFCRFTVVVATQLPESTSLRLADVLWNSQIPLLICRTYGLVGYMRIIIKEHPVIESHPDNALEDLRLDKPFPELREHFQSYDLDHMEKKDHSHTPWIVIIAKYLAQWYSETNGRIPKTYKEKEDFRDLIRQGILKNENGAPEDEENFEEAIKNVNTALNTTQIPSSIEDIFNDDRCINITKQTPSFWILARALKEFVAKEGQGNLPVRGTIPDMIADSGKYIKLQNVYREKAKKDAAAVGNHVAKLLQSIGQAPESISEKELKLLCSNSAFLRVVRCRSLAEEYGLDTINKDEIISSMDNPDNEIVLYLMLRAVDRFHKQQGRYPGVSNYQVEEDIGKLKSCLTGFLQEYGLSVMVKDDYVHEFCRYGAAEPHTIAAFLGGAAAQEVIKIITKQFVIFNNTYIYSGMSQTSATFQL

SMILES | inhibition
CCOc1ccc2[nH]c(C(=O)N/N=C/c3cccc(OC)c3OC)cc2c1 | 44.6% (active)
O=c1cc(CN2CCCCCCC2)c2c(ccc3ccccc32)o1 | 14.7% (inactive)
O=C(NNC(=S)NC1CC2CCC1C2)c1ccc(Cl)cc1 (stereo not given) | 7.17% (inactive)
COc1ccc2[nH]c(C(=O)N/N=C/c3cc(OC)c(OC)c(OC)c3)cc2c1 | 49.6% (active)
O=C(c1ccc(Cl)cc1)N1N=C(c2ccccn2)CC1(O)C(F)(F)F (stereo not given) | 1.98% (inactive)
Cc1nc2sc(C(=O)c3ccccc3)c(N)c2c2c1CCCC2 | 30.6% (inactive)
CCN(/N=C/c1ccc(N(C)C)cc1)c1nc2ccccc2[nH]1 | 42.9% (active)
COCCCNc1nc2ccccc2nc1NS(=O)(=O)c1ccc(F)cc1 | 29% (inactive)
O=C(O)c1ccc2c(=O)n3c(nc2c1)/C(=C/c1ccc(OC(F)F)cc1OC(F)F)CC3 | 43.2% (active)
O=C(N/N=C/c1ccccc1O)C1CCCC1 | 38.7% (inactive)
COc1ccc(C2c3[nH]c4ccccc4c3CCN2CCCn2cccn2)cc1C (stereo not given) | 29.8% (inactive)
C=CCNC(=O)c1ccc2c3n(nc2c1)-c1ccc(C)cc1CO3 | 47.4% (active)
O=C(Cn1cc(/C=N/NC(=O)c2cccc(C(F)(F)F)c2)c2ccccc21)Nc1ccc(F)cc1 | 20.1% (inactive)
CCN(CC)c1ccc(/C=N/Nc2nc(C)cc(=O)[nH]2)cc1 | 28.2% (inactive)
COc1cccc(/C=C/C(=O)OCC(=O)N2CCCc3ccccc32)c1 | 38.8% (inactive)
COc1ccc(N(CC(=O)N/N=C/c2cccc3c2OCCO3)S(=O)(=O)c2ccc(NC(C)=O)cc2)cc1 | 42.7% (active)
C[C@H](O)[C@@H]1C(=O)N2CCc3c([nH]c4ccccc34)[C@@H]2C[C@@H]1N(C)C(=O)Nc1ccc(F)cc1 | 14.4% (inactive)
C=CCn1c(COc2cccc3cccnc23)nnc1SCC(=O)OC | 36.7% (inactive)
CCOc1cc(/C=N/Nc2cc(C)nc3ccc(C)cc23)ccc1O | 40.1% (active)
Cc1ccc2occ(/C=N/NC(=O)c3ccccc3C)c(=O)c2c1 | 24% (inactive)

SMILES | inhibition
COc1cccc(C2c3[nH]c4ccccc4c3CCN2Cc2cccc(C)n2)c1 (stereo not given) | 26.3% (inactive)
O=C1c2cccc3cccc(c23)N1CN1CCN(c2ccccn2)CC1 | 28.8% (inactive)
Cc1noc(C)c1COc1ccc2ccc(=O)oc2c1 | 33.5% (inactive)
COc1cc2cc(C(=O)N/N=C/c3cccc(OC)c3OC)[nH]c2cc1OC | 41.9% (active)
O=C(/C=C/c1cn(-c2ccccc2)nc1-c1ccc2c(c1)OCCO2)NCCCN1CCOCC1 | 33.2% (inactive)
CC(C(=O)NC1CCCCC1)N1C(=O)c2cccc3cccc1c23 (stereo not given) | 39.8% (inactive)
CN(C)c1ccc(/C=N/Nc2cc(N3CCOCC3)nc(N3CCOCC3)n2)cc1 | 14.8% (inactive)
c1ccc(-c2[nH]ncc2-c2nc3ccccc3[nH]2)cc1 | 34.5% (inactive)
COC(=O)C1=CN(C)C=C(C(=O)OC)C1c1ccc(Cl)cc1Cl | 20% (inactive)
Cc1ccc(C)c(NC(=O)NNC(=O)c2ccc3ccccc3c2O)c1 | 30.6% (inactive)
CN(C)c1ccnc2sc(C(=O)c3ccccc3)c(N)c12 | 33.9% (inactive)
CCOc1cc(C(=O)Nc2c(C)ccc3nsnc23)cc(OCC)c1OCC | 27.9% (inactive)
CCN(CC)c1ccc(/C=N/NC(=O)CNC(=O)c2cccs2)cc1 | 54.1% (active)
COc1cc2ccccc2cc1C(=O)Nc1ccncc1 | 39.2% (inactive)
COc1cccc(Cn2cc(/C=N/NC(=O)c3cc(O)cc(O)c3)c3ccccc32)c1 | 41.7% (active)
CCOc1ccc2nc(NCCNC(=O)C(C)(C)C)c(C)cc2c1 | 34.1% (inactive)
Cc1ccc2cc(C#N)c(NCCNC(=S)NCCCN3CCOCC3)nc2c1 | 33.7% (inactive)
COc1ccc2oc(C(=O)NCC(Cc3ccccc3)N(C)C)c(C)c2c1 (stereo not given) | 39.6% (inactive)
CC(=O)c1ccc(Nc2nc(C(N)c3ccccc3)cs2)cc1 (stereo not given) | 32.9% (inactive)
COc1cccc(C2CC(c3cccs3)=NN2C(=O)CSC2=NCCS2)c1OC (stereo not given) | -80.4% (inactive)

SMILES | inhibition
Cc1noc(C)c1C(=O)OCC(=O)/C=C1\N(C)c2ccccc2C1(C)C | 22.3% (inactive)
CC(=O)NNC(=O)c1csc(Cc2c(Cl)sc3ccc(Cl)cc23)n1 | -2.26% (inactive)
CC(=O)Nc1nc(C)c(-c2csc(Nc3ccc(S(N)(=O)=O)cc3)n2)s1 | 79.2% (active)
CS(=O)(=O)c1ccc2nc(NC(=O)c3ccc(Cl)nc3)sc2c1 | 66% (active)
COC(=O)C1=CN(Cc2ccc(OC)cc2)C=C(C(=O)OC)C1c1ccc(O)c(OC)c1 | 33% (inactive)
CC(=O)Nc1cc(-c2ccc(N3CCN(C)CC3)cc2)cn2c(-c3ccc(F)cc3)cnc12 | 45.5% (active)
CCOc1ccc2[nH]c(=O)c(CN(Cc3nnnn3Cc3ccccc3)CC3CCCO3)cc2c1 (stereo not given) | 15.2% (inactive)
N#Cc1ccc(/C=C2\CCn3c2nc2cc(C(=O)O)ccc2c3=O)cc1 | 54.8% (active)
Cc1ccc(-n2ncc3c(Nc4cccc(C(=O)O)c4)ncnc32)cc1 | 35.6% (inactive)
CCOCCCNC(=O)C(NC(=O)c1ccccc1O)c1ccccc1 (stereo not given) | 39.4% (inactive)
CCOC(=O)c1cnc2nc(SCc3ccccc3Cl)[nH]n2c1=O | 20% (inactive)
NNC(=O)c1oc2nc(-c3ccccc3)cc(-c3ccco3)c2c1N | 14.3% (inactive)
COc1ccc(Br)cc1/C=N/Nc1ccc(Cl)c(C(=O)O)c1 | 37.5% (inactive)
CCN1CCCC1CNc1ncnc2c1[nH]c1ccc(F)cc12 (stereo not given) | 31% (inactive)
O=c1c2c(nc3cc(-c4cccc(Cl)c4)[nH]n13)CCCC2 | -10.4% (inactive)
O=C(COc1ccccc1Cl)N1N=C(c2cccs2)CC1c1ccco1 (stereo not given) | 37.1% (inactive)
CCOc1ccc2[nH]c(=O)c(CN(Cc3nnnn3CCc3ccccc3)CC3CCCO3)cc2c1 (stereo not given) | 12.7% (inactive)
O=C1NC(c2ccncc2)Nc2sc3c(c21)CCCC3 (stereo not given) | 39.4% (inactive)
Nc1nnnn1CC(=O)N/N=C/c1ccc(-c2cccc(Cl)c2)o1 | 22.7% (inactive)
CC(=O)Oc1c(C(=O)c2nnc(C)o2)c(=O)n(Cc2ccccc2)c2ccccc12 | 38.8% (inactive)
